Data reported in PubChem BioAssay (NCATS).
Values joined by “and” are separate entries in the source; they are usually repeats but may differ in a detail not shown here. Equal values may be shown once. Inconclusive results are not listed. Active and inactive are the calls of the source. Unless noted, calls come from the whole dose curve; as a rule, active = well fitted curve in the direction sought with a large enough effect; inconclusive = small, poorly fitted or top-dose-only effect, or another doubt; inactive = no such curve, though single readings can be large; an effect the other way counts as inactive or inconclusive.

Assays:
[1] = AP1 Signaling Pathway (AID 357; active = well fitted curve in either direction with a large enough effect, not every such curve was filed as active;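 note: ME-180 reporter cells stimulated with EGF at its EC50 level; % is set by controls: 0 for no effect and ±100 for the full control effect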); details: ME-180 AP-1-bla reporter, EGF-induced, beta-lactamase ratio, 5 h
Summary of the method: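 Modulation of EGF-driven AP-1 transcription was assessed with a beta-lactamase reporter in ME-180 cells. Compound and EC50 EGF were co-incubated 5 hours at 37 °C before 2.5-hour CCF4 loading at room temperature and dual-emission reading.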

[2] = Stat Signaling Pathway (AID 446; active = well fitted curve in either direction with a large enough effect, not every such curve was filed as active;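 note: ME-180 cervical cancer cells given 40 pM IL-6 alongside compound; SIE-controlled beta-lactamase reporter measured as 460/530 nm FRET emission ratio; % is set by controls: 0 for no effect and ±100 for the full control effect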); details: ME-180 (cervical carcinoma) SIE beta-lactamase reporter, IL-6 stimulated, 5 h; at 17.2 µM (top of the series)
Summary of the method: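 Overnight-plated ME-180 cells bearing a STAT Inducible Element beta-lactamase reporter; 5 h co-exposure to compound and 40 pM IL-6; values normalized to 300 pM IL-6 and 125 nM JAK inhibitor controls.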

[3] = target: Glucocorticoid receptor (Homo sapiens) (UniProt P04150); experiment: GR-GFP Redistribution (AID 450;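 active = compounds whose dose series gives a full or clear partial fitted curve of increased nuclear translocation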; note: potency is the fitted concentration of half-maximal effect); details: U2OS GR-GFP nuclear translocation, laser cytometry, 2 h
Chain of Glucocorticoid receptor (Homo sapiens) (P04150 whole entry, looked up, the tested form may be a part): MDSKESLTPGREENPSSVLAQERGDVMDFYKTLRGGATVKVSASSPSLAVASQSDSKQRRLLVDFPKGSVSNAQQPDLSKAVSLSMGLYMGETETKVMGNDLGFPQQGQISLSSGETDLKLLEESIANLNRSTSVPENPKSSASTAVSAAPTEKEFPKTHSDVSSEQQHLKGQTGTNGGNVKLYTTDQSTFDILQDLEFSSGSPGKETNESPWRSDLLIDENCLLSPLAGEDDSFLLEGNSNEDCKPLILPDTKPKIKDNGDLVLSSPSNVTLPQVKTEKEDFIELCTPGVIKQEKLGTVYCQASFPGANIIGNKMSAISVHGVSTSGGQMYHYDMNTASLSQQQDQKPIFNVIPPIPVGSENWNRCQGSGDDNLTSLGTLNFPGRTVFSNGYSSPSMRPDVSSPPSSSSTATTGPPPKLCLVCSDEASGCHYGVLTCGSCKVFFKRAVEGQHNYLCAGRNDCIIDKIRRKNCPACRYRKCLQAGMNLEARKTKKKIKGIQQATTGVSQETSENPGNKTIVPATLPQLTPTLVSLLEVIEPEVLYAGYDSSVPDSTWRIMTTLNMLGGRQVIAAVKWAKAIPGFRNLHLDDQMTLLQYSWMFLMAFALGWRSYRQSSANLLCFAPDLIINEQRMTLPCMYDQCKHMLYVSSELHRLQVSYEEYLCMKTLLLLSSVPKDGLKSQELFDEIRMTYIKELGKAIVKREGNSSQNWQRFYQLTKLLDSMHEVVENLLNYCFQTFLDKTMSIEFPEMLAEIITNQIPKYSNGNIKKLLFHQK

[4] = target: Glucocorticoid receptor (Homo sapiens) (UniProt P04150); experiment: GR-EFC Redistribution (AID 451; calls by dose curve; note: potency is the fitted concentration of half-maximal effect); details: CHO-K1 GR-EFC translocation, beta-gal luminescence, 2 h
Summary of the method: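 CHO-K1 cells stably expressing nuclear-localized β-gal enzyme acceptor and GR fused C-terminally to the enzyme donor fragment; ligand-driven nuclear translocation restores β-gal by complementation. Compounds titrated up to 46 uM final, 2 h at 37 °C; luminescence read.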

[5] = target: Mitogen-activated protein kinase 10 (Mus musculus) (UniProt Q61831); experiment: JNK3 AlphaScreen Assay (AID 530; active = well fitted curve in either direction with a large enough effect, not every such curve was filed as active;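 note: kinase came from lysate of stimulated human HepG2 cells; signal reports phosphorylation of biotinylated GST-cJun 1-79 at Ser73 with 10 µM ATP; % is set by controls: 0 for no effect and ±100 for the full control effect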)
Summary of the method: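 Phosphorylation of biotinylated GST-cJun(1-79) at Ser73 is measured by AlphaScreen proximity luminescence. Enzyme is JNK3 in HepG2 lysates activated with interleukin-1beta and tumor necrosis factor alpha; ATP is 10 uM final.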

[6] = target: Guanine nucleotide-binding protein G(i) subunit alpha-1 (Homo sapiens) (UniProt P63096); experiment: qHTS Assay for Inhibitors of RGS12 GoLoco Motif Activity (Green Fluorophore) (AID 879);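 note: 0% = labeled peptide with Gαi1 and full inhibition = labeled peptide alone without protein; negative values mean loss of peptide binding seen as reduced polarization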
Chain of Guanine nucleotide-binding protein G(i) subunit alpha-1 (Homo sapiens) (P63096 whole entry, looked up): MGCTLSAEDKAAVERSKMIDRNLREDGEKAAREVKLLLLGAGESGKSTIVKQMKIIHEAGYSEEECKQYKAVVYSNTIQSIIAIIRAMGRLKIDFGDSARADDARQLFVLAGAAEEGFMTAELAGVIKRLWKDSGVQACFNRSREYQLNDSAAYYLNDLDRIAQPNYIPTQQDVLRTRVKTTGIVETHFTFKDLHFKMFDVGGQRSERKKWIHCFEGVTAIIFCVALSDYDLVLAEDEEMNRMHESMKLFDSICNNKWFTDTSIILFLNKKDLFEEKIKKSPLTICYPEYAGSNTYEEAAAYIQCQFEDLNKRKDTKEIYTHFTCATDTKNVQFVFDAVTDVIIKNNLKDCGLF
Summary of the method: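 A drop in FITC polarization marked displacement of the FITC-tagged RGS12 GoLoco peptide (10 nM) from Gαi1 (50 nM). Compounds were incubated 10 min at room temperature in Tris pH 7.5 buffer containing 150 mM NaCl, 0.1 mM GDP and 0.05% NP40; unlabeled peptide titration served as control.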

[7] = target: Muscarinic acetylcholine receptor M1 (Rattus norvegicus) (UniProt P08482); experiment: qHTS Assay for Antagonists of Acetylcholine Muscarinic M1 Receptor: Measurement of IP-One Response (AID 944); note: potency is the fitted concentration of half-maximal effect; nearly all actives have a fitted effect of over 75% in size
Chain of Muscarinic acetylcholine receptor M1 (Rattus norvegicus) (P08482 whole entry, looked up): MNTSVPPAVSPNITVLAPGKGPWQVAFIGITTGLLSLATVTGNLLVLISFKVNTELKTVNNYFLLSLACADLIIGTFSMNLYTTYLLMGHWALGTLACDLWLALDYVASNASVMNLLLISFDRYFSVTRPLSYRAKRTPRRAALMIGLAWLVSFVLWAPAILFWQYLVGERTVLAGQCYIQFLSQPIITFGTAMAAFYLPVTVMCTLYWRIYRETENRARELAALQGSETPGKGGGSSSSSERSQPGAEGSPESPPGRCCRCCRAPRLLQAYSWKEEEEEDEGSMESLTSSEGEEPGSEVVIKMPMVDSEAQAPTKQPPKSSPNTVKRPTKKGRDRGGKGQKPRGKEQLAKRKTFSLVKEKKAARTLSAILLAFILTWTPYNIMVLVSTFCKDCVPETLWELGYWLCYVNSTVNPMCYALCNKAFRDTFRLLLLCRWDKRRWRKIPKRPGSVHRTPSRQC
Summary of the method: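 Antagonist mode with rat M1 receptor transfected into CHO cells. Compound is added first for 10 min, carbachol at its EC80 follows for 30 min, and lysis reagents then allow TR-FRET detection of accumulated IP1.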

[8] = target: Pyruvate kinase PKM (Homo sapiens) (UniProt P14618); experiment: qHTS Assay for Activators of Human Muscle Pyruvate Kinase (AID 954; active = well fitted curve in the direction sought with a large enough effect, not every such curve was filed as active;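 note: 0% = uninhibited enzyme and -100% = no enzyme or full thiadiazolimine inhibition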)
Chain of Pyruvate kinase PKM (Homo sapiens) (P14618 whole entry, looked up): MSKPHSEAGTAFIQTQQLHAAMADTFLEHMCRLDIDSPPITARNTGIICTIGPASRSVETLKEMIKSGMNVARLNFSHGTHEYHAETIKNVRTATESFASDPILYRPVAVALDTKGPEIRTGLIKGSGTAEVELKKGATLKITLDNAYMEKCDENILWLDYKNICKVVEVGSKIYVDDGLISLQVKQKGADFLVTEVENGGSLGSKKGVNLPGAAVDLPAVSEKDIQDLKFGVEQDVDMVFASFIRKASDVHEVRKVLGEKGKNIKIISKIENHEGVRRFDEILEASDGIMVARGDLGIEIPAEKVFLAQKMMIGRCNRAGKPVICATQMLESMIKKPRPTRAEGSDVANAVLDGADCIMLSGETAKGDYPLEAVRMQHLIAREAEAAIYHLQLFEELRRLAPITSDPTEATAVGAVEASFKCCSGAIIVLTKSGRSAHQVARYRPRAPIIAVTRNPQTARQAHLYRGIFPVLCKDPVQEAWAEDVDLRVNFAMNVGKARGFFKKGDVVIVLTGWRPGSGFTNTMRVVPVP
Summary of the method: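 Screening used highly purified human pyruvate kinase M2 under submaximal activity, with PEP at its Km and ADP below Km. After an hour at room temperature, ATP was read by luciferase luminescence.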

[9] = target: Alpha-galactosidase A (Homo sapiens) (UniProt P06280); experiment: Counterscreen for Glucocerebrosidase Inhibitors: qHTS Assay for Human alpha-Galactosidase at pH 4.5 (AID 992); note: 0% is about no effect
Chain of Alpha-galactosidase A (Homo sapiens) (P06280 whole entry, looked up): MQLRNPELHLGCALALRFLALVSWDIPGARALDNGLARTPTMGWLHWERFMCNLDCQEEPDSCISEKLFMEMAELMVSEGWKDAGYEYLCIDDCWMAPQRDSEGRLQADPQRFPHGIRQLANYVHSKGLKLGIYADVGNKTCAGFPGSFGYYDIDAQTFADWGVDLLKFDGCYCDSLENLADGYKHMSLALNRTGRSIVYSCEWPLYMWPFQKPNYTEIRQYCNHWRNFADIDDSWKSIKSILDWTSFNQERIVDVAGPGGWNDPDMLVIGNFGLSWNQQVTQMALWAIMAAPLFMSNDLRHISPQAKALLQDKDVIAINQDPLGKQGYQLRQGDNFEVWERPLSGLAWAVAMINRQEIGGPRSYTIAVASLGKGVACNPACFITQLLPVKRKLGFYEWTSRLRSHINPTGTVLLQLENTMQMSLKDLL
Summary of the method: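 Each compound is preincubated briefly with 2 nM enzyme before substrate addition (80 uM); plates then sit 20 min at ambient temperature, are quenched with 1M NaOH/1M glycine, and read fluorometrically.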

[10] = target: alpha-glucosidase (Oryza sativa, rice) (UniProt Q653V4); experiment: Counterscreen for Glucocerebrosidase Inhibitors: qHTS Assay for Rice alpha-Glucosidase at pH 5.0 (AID 997);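 note: 0% = full activity with enzyme and -100% = basal without enzyme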
Summary of the method: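 Endpoint fluorogenic assay at pH 5.0: compounds (0.7 nM to 77 uM) titrated against 4 nM rice enzyme and 400 uM 4-MU-alpha-glucoside for 20 min at room temperature; NaOH/glycine stop, read ex 365/em 440 nm, Hill-fitted AC50.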

[11] = qHTS Assay for Lipid Storage Modulators (AID 1519; calls by dose curve); details: Drosophila S3 cells, BODIPY lipid droplet/cell ratio, laser cytometry, cells loaded with oleic acid
Summary of the method: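 Cells seeded at 5,000 per well were treated with compounds over a concentration series and loaded with oleic acid (400 uM, as added). Lipid droplet fluorescence (488 nm excitation, 500-530 nm channel) was read by laser-scanning cytometry and normalized to 20 uM Triacsin C.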

[12] = target: Ubiquitin carboxyl-terminal hydrolase 1 (Homo sapiens) (UniProt O94782); experiment: Inhibitors of USP1/UAF1: Pilot qHTS (AID 504865);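 note: rhodamine fluorescence freed from ubiquitin-rhodamine substrate followed over time; top concentration of the series differs between compounds; % is set by controls: 0 for no effect and ±100 for the full control effect; nearly all actives have a fitted effect of over 35% in size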
Chain of Ubiquitin carboxyl-terminal hydrolase 1 (Homo sapiens) (O94782 whole entry, looked up): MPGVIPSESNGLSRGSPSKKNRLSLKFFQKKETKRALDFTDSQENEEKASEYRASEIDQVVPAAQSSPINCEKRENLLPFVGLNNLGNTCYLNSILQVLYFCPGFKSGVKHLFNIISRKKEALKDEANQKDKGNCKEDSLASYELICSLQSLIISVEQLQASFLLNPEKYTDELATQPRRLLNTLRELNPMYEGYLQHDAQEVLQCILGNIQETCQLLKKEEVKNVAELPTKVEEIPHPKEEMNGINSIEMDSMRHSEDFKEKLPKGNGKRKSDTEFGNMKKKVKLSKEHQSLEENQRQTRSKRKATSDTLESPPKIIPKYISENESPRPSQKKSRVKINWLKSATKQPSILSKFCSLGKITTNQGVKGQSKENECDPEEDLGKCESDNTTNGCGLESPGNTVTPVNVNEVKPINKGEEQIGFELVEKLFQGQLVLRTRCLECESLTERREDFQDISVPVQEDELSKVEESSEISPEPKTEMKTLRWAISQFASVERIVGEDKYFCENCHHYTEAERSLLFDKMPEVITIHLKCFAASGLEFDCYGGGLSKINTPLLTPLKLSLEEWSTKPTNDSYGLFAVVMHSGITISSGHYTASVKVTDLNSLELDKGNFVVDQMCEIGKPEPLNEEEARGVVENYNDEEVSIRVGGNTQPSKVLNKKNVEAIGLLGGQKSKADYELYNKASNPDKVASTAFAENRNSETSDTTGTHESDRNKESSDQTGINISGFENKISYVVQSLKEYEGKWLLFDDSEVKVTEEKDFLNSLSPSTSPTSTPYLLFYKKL
Summary of the method: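 1nM USP1/UAF1 + cpd, 15 min RT; start w/ Ub-Rho 150nM final; kinetic FL 480/540 nm, 6 reads q60 s. Buffer 50mM HEPES pH 7.8, 0.5mM EDTA, 1mM TCEP, 0.01% Tween-20, 0.1 mg/ml BSA.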

[13] = target: DNA dC->dU-editing enzyme APOBEC-3G (Homo sapiens) (UniProt Q9HC16); experiment: qHTS for inhibitors of Vif-A3G interactions: Validation (AID 588379); note: 0% is about no effect
Chain of DNA dC->dU-editing enzyme APOBEC-3G (Homo sapiens) (Q9HC16 whole entry, looked up): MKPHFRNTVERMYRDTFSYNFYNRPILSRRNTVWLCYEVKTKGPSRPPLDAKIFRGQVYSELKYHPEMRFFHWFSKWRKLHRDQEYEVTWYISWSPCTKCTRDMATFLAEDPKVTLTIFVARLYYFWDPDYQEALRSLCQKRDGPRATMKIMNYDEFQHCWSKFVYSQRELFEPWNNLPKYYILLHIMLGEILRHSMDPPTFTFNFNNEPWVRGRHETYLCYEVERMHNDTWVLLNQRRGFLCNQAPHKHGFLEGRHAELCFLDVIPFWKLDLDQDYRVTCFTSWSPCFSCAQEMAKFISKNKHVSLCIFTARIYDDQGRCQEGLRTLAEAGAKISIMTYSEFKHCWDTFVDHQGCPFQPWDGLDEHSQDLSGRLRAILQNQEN
Summary of the method: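 Yellow fluorescence (Ex 488, Em 500-530) of Vif-coexpressing HeLa A3G-eYFP cells, scanned by Acumen cytometer, reports blocked A3G degradation. Cells plated at 700/well overnight at 37 deg C before compound addition, then a further overnight compound incubation at 37 deg C.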

[14] = system: Zika virus NS2B-NS3 protease; experiment: Primary screen GU AMC qHTS for Zika virus inhibitors (AID 1347154);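 note: 0% = no-inhibitor control and -100% = no-enzyme control; nearly all actives have a fitted effect of over 70% in size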
Summary of the method: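 Unlinked Zika NS2B hydrophilic domain/NS3 protease domain noncovalent complex (25 nM final) in 10 mM Tris-HCl pH 8.0, 0.01% Tween 20, with AMC peptide substrate. Fluorescence (ex 340, em 450 nm) change over 15 min, room temperature; percent inhibition fitted to 4-parameter Hill equation.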

[15] = Counterscreen qHTS for small molecule stabilizers of the endoplasmic reticulum resident proteome: GLuc-NoTag assay (AID 1508627);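 note: 0% = thapsigargin alone and -100% = DMSO vehicle control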
Summary of the method: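 Secreted GLuc lacking the SERCaMP modification is measured in SH-SY5Y cells exposed to compound for 19 h and then to thapsigargin (100 nM, 4 h) to deplete ER calcium; hits retested at 11 concentrations, up to 76.6 uM.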

[16] = Cell Viability qHTS for small molecule stabilizers of the endoplasmic reticulum resident proteome (AID 1508629); details: cell viability counter-screen, 100 nM thapsigargin for final 4 h;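 note: human SH-SY5Y neuroblastoma cells carrying the GLuc-SERCaMP reporter; compound exposure about 46 h in total before the viability read; % is set by controls: 0 for no effect and ±100 for the full control effect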

C[C@@H]([C@H](O)c1ccc(O)cc1)N1CCC(Cc2ccccc2)CC1
-1.79%: max response ([11]; measured here: cell count channel max response)
active: Potency [7] 7.94 µM
inactive: activity change, negative = inhibition ([1]; at 17.2 µM (top of the series)) -4.89% | activity change, negative = inhibition ([1]; at 38 µM (top of the series)) -7.76% | activity, negative = inhibition [2] 8.14% | Potency [3] > 46 µM and > 20.6 µM | Potency [4] > 46 µM and > 20.6 µM | Potency [5] | outcome [6] | outcome [8] | outcome [9] | outcome [10] | activity change, negative = inhibition ([11]; at 25.7 µM (top of the series)) -1.79% | Potency [12] | Potency [13] | Potency [14] | Potency [15] | max response [16] -8.82%
-6.29%: max response ([11]; measured here: lipid channel max response)
